Potency and affinity values are given separately. Activity calls are given as the source filed them.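 Rule for the calls: active = in all runs, an absorbance decrease of 25% or more of the average positive control decrease; inconclusive = runs conflict, with both active and inactive results; inactive = all runs inactive, opposite-direction effects included.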
Target: Protein disulfide-isomerase A6 (Homo sapiens) (UniProt Q15084)
Assay: inhibitors of ERp5-mediated insulin aggregation, dose response, biochemical, turbidity, absorbance 650 nm, cherry-picked samples (AID 720566);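 note: negative values mean less insulin aggregation so ERp5 inhibition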
Conditions: Recombinant ERp5 insulin aggregation; series mostly up to 35 µM; activity change, negative = inhibition: at the top concentration

Protein disulfide-isomerase A6 (Homo sapiens), sequence (Q15084 whole entry, looked up): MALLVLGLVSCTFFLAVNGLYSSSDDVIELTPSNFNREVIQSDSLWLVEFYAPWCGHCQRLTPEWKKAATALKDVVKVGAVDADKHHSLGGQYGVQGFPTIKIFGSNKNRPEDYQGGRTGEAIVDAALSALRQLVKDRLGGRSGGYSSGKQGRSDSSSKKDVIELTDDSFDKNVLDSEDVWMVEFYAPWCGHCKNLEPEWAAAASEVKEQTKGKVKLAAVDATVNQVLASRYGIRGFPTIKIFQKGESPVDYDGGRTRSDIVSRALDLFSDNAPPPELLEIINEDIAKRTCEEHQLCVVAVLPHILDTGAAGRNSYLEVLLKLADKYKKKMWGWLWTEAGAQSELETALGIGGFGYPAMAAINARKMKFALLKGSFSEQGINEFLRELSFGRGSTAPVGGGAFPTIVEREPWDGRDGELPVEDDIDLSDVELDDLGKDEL

Activity change, negative = inhibition, inactive:
CC(=O)Nc1ccc2c(c1)C(=O)N(C)[C@H]1CC[C@H](CC(=O)NCC3CC3)O[C@@H]1CO2 1.68%
CCCNC(=O)C[C@H]1C[C@@H]2c3cc(NC(=O)CC4CC4)ccc3O[C@@H]2[C@@H](CO)O1 -10.3%
O=C(C[C@H]1C[C@@H]2c3cc(NC(=O)C4CCC4)ccc3O[C@@H]2[C@H](CO)O1)NCC(F)(F)F 1.45%
COc1ccc(NC(=O)N(C)C[C@H]2Oc3ccc(NS(=O)(=O)c4ccccc4)cc3C(=O)N([C@@H](C)CO)C[C@@H]2C)cc1 3.91%
CCC(=O)Nc1ccc2c(c1)C(=O)N(C)[C@H]1CC[C@@H](CC(=O)NCC3CC3)O[C@H]1CO2 1.64%
C[C@@H]1CN([C@@H](C)CO)C(=O)Cc2cc(NC(=O)Nc3ccc(C(F)(F)F)cc3)ccc2O[C@@H]1CN(C)Cc1ccc(Cl)c(Cl)c1 6.89%
C[C@@H]1CN([C@@H](C)CO)C(=O)c2cc(C#CC3(O)CCCC3)cnc2O[C@H]1CN(C)C(=O)Cc1cccnc1 3.35%
CCN(c1ccccc1)S(=O)(=O)c1ccc(OC)c(NC(=O)c2c(C)noc2C)c1 -6.23%
COc1ccc(NC(=O)N(C)C[C@@H]2Oc3ccc(NC(=O)Nc4ccc(F)cc4)cc3CC(=O)N([C@@H](C)CO)C[C@@H]2C)cc1 -9.35%
COc1cccc(C(=O)OCC(=O)c2[nH]c(C)c(C(C)=O)c2C)c1 -24.1%
C[C@@H]1CN([C@H](C)CO)S(=O)(=O)c2ccc(-c3ccc(F)cc3)cc2O[C@@H]1CN(C)CC1CC1 8.97%
C[C@H]1CN([C@@H](C)CO)C(=O)Cc2cc(NC(=O)c3ccncc3)ccc2O[C@H]1CN(C)S(=O)(=O)c1cn(C)cn1 2.8%
C[C@@H]1CN([C@H](C)CO)C(=O)c2cc(C#CCN(C)C)cnc2O[C@H]1CN(C)Cc1cccc(F)c1 -4.53%
COc1ccc(S(=O)(=O)Nc2ccc3c(c2)CC(=O)N([C@H](C)CO)C[C@H](C)[C@H](CN(C)C(=O)Nc2ccccc2)O3)cc1 -10.3%
O=C(NC1CCCC1)[C@@H]1[C@@H](CO)[C@@H]2Cn3c(ccc(-c4cccnc4)c3=O)[C@H]1N2CC1CC1 2.79%
C[C@@H]1CN([C@H](C)CO)C(=O)c2cc(NC(=O)Nc3cccc4ccccc34)ccc2O[C@@H]1CN(C)C(=O)Nc1cccc2ccccc12 10.4%
Cc1ccc(NC(=O)c2cccc(S(C)(=O)=O)c2)cc1 3.21%
COc1ccc2c3c([nH]c2c1)[C@H](CO)N(C(=O)C1CCOCC1)CC31CCN(Cc2nccs2)CC1 4.53%
Cc1noc(C)c1S(=O)(=O)Nc1cccc2c1O[C@H](CN(C)C(=O)Nc1ccc(C(F)(F)F)cc1)[C@H](C)CN([C@@H](C)CO)C2=O 3.91%
C[C@@H]1CCCCO[C@@H](CN(C)Cc2ccc(C(=O)Nc3ccccc3N)cc2)[C@@H](C)CN([C@H](C)CO)C(=O)c2cc(NS(=O)(=O)c3cccs3)ccc2O1 10.1%
C[C@H](CO)N1C[C@H](C)[C@H](CN(C)C(=O)CCC(F)(F)F)OCCCC[C@H](C)Oc2ccc(NS(=O)(=O)c3ccc(Cl)cc3)cc2C1=O 7.45%
C[C@@H]1CN([C@@H](C)CO)C(=O)c2cccc(NS(=O)(=O)c3ccc(F)cc3)c2O[C@H]1CN(C)S(=O)(=O)c1ccccc1 4.47%
CN(C)C(=O)C[C@@H]1C[C@H]2c3cc(NS(C)(=O)=O)ccc3O[C@H]2[C@@H](CO)O1 -1.45%
COc1ccc(NC(=O)CSc2nnc(NC(=O)C3CC3)s2)cc1OC -1.02%
CC(C)CC#Cc1cnc2c(c1)C(=O)N([C@H](C)CO)C[C@H](C)[C@H](CN(C)Cc1ccccc1C(=O)O)O2 -14% [at 30 µM]
COC(=O)C[C@H]1C[C@@H]2c3cc(NC(=O)Cc4ccncc4)ccc3O[C@@H]2[C@@H](CO)O1 2.05%
COC(=O)[C@]1(C)N[C@H](CN(C)S(=O)(=O)c2ccc(OC(F)(F)F)cc2)[C@@H]2C(=O)N(C)C(=O)[C@@H]21 2.15%
COc1ccc2c3c([nH]c2c1)[C@H](CO)N(C(=O)CN(C)C)CC31CCN(CC2CCCC2)CC1 0.289%
O=C(N/N=C1\CCCc2ccccc21)c1ccccc1Cl -19.1%
COc1ccc2c3c([nH]c2c1)[C@@H](CO)N(C(=O)C1CCCC1)CC31CCN(C(=O)NC(C)C)CC1 4.34%
C[C@H](O)C#Cc1cnc2c(c1)C(=O)N([C@@H](C)CO)C[C@H](C)[C@H](CN(C)CC1CCCCC1)O2 -10.5%
CN(C)C(=O)C[C@H]1C[C@H]2c3cc(NS(C)(=O)=O)ccc3O[C@H]2[C@@H](CO)O1 2.6%
C[C@@H]1CCCCO[C@@H](CN(C)C(=O)CCC(F)(F)F)[C@H](C)CN([C@@H](C)CO)C(=O)c2cc(NS(=O)(=O)c3ccc(Cl)cc3)ccc2O1 5.59%

— PubChem BioAssay AID720566 (Broad Institute, 2013)
